# Measured values from PubChem BioAssay (NCI).
# Compounds without any hit were thinned out: in the full panel of roughly 83,000, 20% have a hit.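 Activity criterion: percent growth below 10, measured after cells in 96-well plates were exposed to a single compound concentration for 48 hours.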 A number with no mark means an inactive call. The source made the active and inactive calls.
# How the values were obtained:
# Assay in all cases: NCI-60 one-dose screen, 48 h (100 = growth as untreated, 0 = no growth, -100 = all killed)
# Conditions in all cases: 10 µM unless noted
# [1] = test system: HCT-15 colon
# [2] = test system: HT29 colon
# [3] = test system: SNB-75 CNS
# [4] = test system: SNB-19 CNS
# [5] = test system: U251 CNS
# [6] = test system: PC-3 prostate
# [7] = test system: SK-MEL-5 melanoma
# [8] = test system: UACC-62 melanoma
# [9] = test system: LOX IMVI melanoma
# [10] = test system: SK-MEL-28 melanoma
Structure (SMILES),growth [1],growth [2],growth [3],growth [4],growth [5],growth [6],growth [7],growth [8],growth [9],growth [10]
CCN(CC)C(=S)SC(SC(=S)N(CC)CC)C(=O)c1nnn(-c2ccc([N+](=O)[O-])cc2)c1C,99%,87.3%,107%,90.8%,81.5%,78.1%,76.7%,86.5%,89%,104%
CC(O)c1cnc(/C=C2\SC(=S)N(Cc3ccccc3)C2=O)s1 (stereo not given),83.6%,-8.15% (active),85.2%,97.9%,54.9%,34%,88.8%,90.3%,41.2%,89.3%
N=C(N)c1ccc(-c2ccc(-c3cc(Cl)cc(Cl)c3)o2)o1,-89.3% (active),-81.1% (active),-68.9% (active),-64.9% (active),-89.9% (active),-25.8% (active),16.2%,-81% (active),-83.6% (active),-80.2% (active)
COc1ccc(C(=S)N2CCN(c3ccccc3Cl)CC2)cc1OC,95.2%,102%,85.6%,85.3%,102%,90.3%,96.4%,89.2%,92.7%,103%
CC[C@@H](C(=O)[C@@H](C)[C@@H](O)[C@H](C)[C@@H]1O[C@@H]([C@@H](CC)C(=O)NCCc2ccc(F)cc2)CC[C@@H]1C)C1O[C@]2(C=CC(=O)[C@]3(CC[C@@](C)([C@H]4CC[C@](O)(CC)[C@H](C)O4)O3)O2)[C@H](C)C[C@@H]1C (stereo not given in full),29.1%,47.2%,20.8%,26.2%,28.4%,8.72% (active),24.6%,26.7%,52.8%,58.2%
CC(=O)N1N=C(c2ccc(Nc3nc(Nc4ccc(Cl)cc4)nc(Nc4ccc(Cl)cc4)n3)cc2)CC1c1ccco1 (stereo not given),85.7%,97.8%,112%,101%,81.7%,87.6%,75.9%,89.9%,95.7%,111%
C[C@]12C=CC(=O)C=C1CCC1C2[C@@H](O)C[C@@]2(C)C1CC[C@]2(O)C(=O)COC(=O)CCC(=O)O (stereo not given in full),105%,105%,120%,104%,103%,93.4%,113%,104%,102%,107%
C=CCn1cc(-c2nc3ccccc3s2)c2cc(-c3ccc4c5c(cccc35)C(=O)N(N)C4=O)ccc21,98%,105%,85.1%,97.2%,104%,88.2%,96.5%,86.9%,95.9%,109%
Cc1ccc(/C=C2\CN(C(=O)OC(C)(C)C)C/C(=C\c3ccc(C)cc3)C2=O)cc1,1.94% (active),-49.9% (active),79.7%,71.4%,12.4%,29.9%,78.9%,56.5%,-63.2% (active),87.3%
O=C1/C(=C/c2ccc(F)cc2)COc2ccc(O)c(O)c21,-27.7% (active),13.5%,26.9%,33.4%,1.66% (active),-0.716% (active),56.3%,7.26% (active),-85.2% (active),44.1%
COC(=O)c1ccc2c(c1)C(=O)c1c-2n(CCCN)c(=O)c2cc([N+](=O)[O-])ccc12,-96.1% (active),-100% (active),-99.2% (active),-59.3% (active),-100% (active),-70.1% (active),-100% (active),-100% (active),-100% (active),-100% (active)
N#Cc1c(NC(=O)c2ccccc2)sc2c1CCC(=O)C2,-3.43% (active),14.1%,-6.39% (active),19.1%,13.4%,12%,-75.8% (active),1.83% (active),6.26% (active),17.5%
O=S(=O)(Nc1ccc(Cl)cc1)c1ccc(-c2cnc(C3CC3)o2)cc1,27.9%,15.4%,-11.9% (active),30%,24.4%,24.2%,15.2%,17.3%,50.5%,61.4%
O=C(/C=C/c1cn(-c2ccccc2)nc1-c1ccc([N+](=O)[O-])cc1)c1ccc(Cl)cc1,46.8%,52.5%,-5.08% (active),52.8%,9.68% (active),58.8%,71.5%,58.9%,37.8%,56.7%
COc1ccc2[nH]cc(-c3nc(-c4cn(C)c5c(Cl)nccc45)cs3)c2c1,0.0691% (active),9.12% (active),61.6%,79.2%,16.3%,23.4%,34.5%,43.8%,21%,46%
N#Cc1c(N)nnn1Cc1cc(=O)oc2c1ccc1ccccc12,102%,101%,88.7%,91.7%,97.5%,93.4%,97.6%,92.5%,59.3%,113%
C1=CN2CC(c3ccccc3)=NNC2c2ccccc21 (stereo not given),96.6%,99.4%,37.5%,105%,103%,81.9%,92.8%,75.5%,92.8%,126%
